In the supplement of paper PMC6992640:

test system: WHIM30 (cells of a triple-negative basal-like breast cancer xenograft); assay: cell viability of combination (% of vehicle); higher = less cytotoxic; conditions: 1 µM; 72 h; partner dose: 10 nM
Protocol: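 PDX cells were treated for 72 h with each drug at 1 µM plus carfilzomib (10 nM; 100 nM for WHIM2). Luciferase viability is expressed as percent of vehicle.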

Compound | cell viability of combination
Clc1ccc(COC(Cn2ccnc2)c2ccc(Cl)cc2Cl)cc1.O=[N+]([O-])O (stereo not given) [Econazole nitrate] + CC(C)C[C@H](NC(=O)[C@H](CCc1ccccc1)NC(=O)CN1CCOCC1)C(=O)N[C@@H](Cc1ccccc1)C(=O)N[C@@H](CC(C)C)C(=O)[C@@]1(C)CO1 [Carfilzomib] | 17.7
O=C(c1ccc(F)c(F)c1Nc1ccc(I)cc1F)N1CC(O)(C2CCCCN2)C1 (stereo not given) [Cobimetinib] + CC(C)C[C@H](NC(=O)[C@H](CCc1ccccc1)NC(=O)CN1CCOCC1)C(=O)N[C@@H](Cc1ccccc1)C(=O)N[C@@H](CC(C)C)C(=O)[C@@]1(C)CO1 [Carfilzomib] | 24.7
CCOc1nc2cccc(C(=O)OC(C)OC(=O)OC3CCCCC3)c2n1Cc1ccc(-c2ccccc2-c2nn[nH]n2)cc1 (stereo not given) [Candesartan Cilexetil] + CC(C)C[C@H](NC(=O)[C@H](CCc1ccccc1)NC(=O)CN1CCOCC1)C(=O)N[C@@H](Cc1ccccc1)C(=O)N[C@@H](CC(C)C)C(=O)[C@@]1(C)CO1 [Carfilzomib] | 18.9
Cl.O.O=C1Cc2cc(CCN3CCN(c4nsc5ccccc45)CC3)c(Cl)cc2N1 [Ziprasidone hydrochloride monohydrate] + CC(C)C[C@H](NC(=O)[C@H](CCc1ccccc1)NC(=O)CN1CCOCC1)C(=O)N[C@@H](Cc1ccccc1)C(=O)N[C@@H](CC(C)C)C(=O)[C@@]1(C)CO1 [Carfilzomib] | 22.5
C#Cc1cccc(Nc2ncnc3cc(OCCOC)c(OCCOC)cc23)c1 [Erlotinib] + CC(C)C[C@H](NC(=O)[C@H](CCc1ccccc1)NC(=O)CN1CCOCC1)C(=O)N[C@@H](Cc1ccccc1)C(=O)N[C@@H](CC(C)C)C(=O)[C@@]1(C)CO1 [Carfilzomib] | 27.4
Cn1cnc2c(F)c(Nc3ccc(Br)cc3F)c(C(=O)NOCCO)cc21 + CC(C)C[C@H](NC(=O)[C@H](CCc1ccccc1)NC(=O)CN1CCOCC1)C(=O)N[C@@H](Cc1ccccc1)C(=O)N[C@@H](CC(C)C)C(=O)[C@@]1(C)CO1 [Carfilzomib] | 36.1
COc1ccc(C[C@H](N)C(=O)N[C@@H]2[C@H](O)[C@H](n3cnc4c(N(C)C)ncnc43)O[C@@H]2CO)cc1.Cl.Cl [Puromycin dihydrochloride] + CC(C)C[C@H](NC(=O)[C@H](CCc1ccccc1)NC(=O)CN1CCOCC1)C(=O)N[C@@H](Cc1ccccc1)C(=O)N[C@@H](CC(C)C)C(=O)[C@@]1(C)CO1 [Carfilzomib] | 5.17
Cl.OC(CNCC(O)C1CCc2cc(F)ccc2O1)C1CCc2cc(F)ccc2O1 (stereo not given) [Nebivolol] + CC(C)C[C@H](NC(=O)[C@H](CCc1ccccc1)NC(=O)CN1CCOCC1)C(=O)N[C@@H](Cc1ccccc1)C(=O)N[C@@H](CC(C)C)C(=O)[C@@]1(C)CO1 [Carfilzomib] | 21.2
Cl.OC(c1cc(C(F)(F)F)nc2c(C(F)(F)F)cccc12)C1CCCCN1 (stereo not given) [Mefloquine hydrochloride] + CC(C)C[C@H](NC(=O)[C@H](CCc1ccccc1)NC(=O)CN1CCOCC1)C(=O)N[C@@H](Cc1ccccc1)C(=O)N[C@@H](CC(C)C)C(=O)[C@@]1(C)CO1 [Carfilzomib] | 20.3
CCCCc1oc2ccccc2c1C(=O)c1cc(I)c(OCCN(CC)CC)c(I)c1.Cl [Amiodarone HCl] + CC(C)C[C@H](NC(=O)[C@H](CCc1ccccc1)NC(=O)CN1CCOCC1)C(=O)N[C@@H](Cc1ccccc1)C(=O)N[C@@H](CC(C)C)C(=O)[C@@]1(C)CO1 [Carfilzomib] | 20.3
COC(=O)NC(C(=O)NC(Cc1ccccc1)C(O)CN(Cc1ccc(-c2ccccn2)cc1)NC(=O)C(NC(=O)OC)C(C)(C)C)C(C)(C)C (stereo not given) [Atazanavir] + CC(C)C[C@H](NC(=O)[C@H](CCc1ccccc1)NC(=O)CN1CCOCC1)C(=O)N[C@@H](Cc1ccccc1)C(=O)N[C@@H](CC(C)C)C(=O)[C@@]1(C)CO1 [Carfilzomib] | 24.5
CCCSc1nc(NC2CC2c2ccc(F)c(F)c2)c2nnn(C3CC(OCCO)C(O)C3O)c2n1 (stereo not given) [Ticagrelor] + CC(C)C[C@H](NC(=O)[C@H](CCc1ccccc1)NC(=O)CN1CCOCC1)C(=O)N[C@@H](Cc1ccccc1)C(=O)N[C@@H](CC(C)C)C(=O)[C@@]1(C)CO1 [Carfilzomib] | 14.4
CC(C)C[C@H](NC(=O)[C@H](Cc1ccccc1)NC(=O)c1cnccn1)B(O)O [Bortezomib] + CC(C)C[C@H](NC(=O)[C@H](CCc1ccccc1)NC(=O)CN1CCOCC1)C(=O)N[C@@H](Cc1ccccc1)C(=O)N[C@@H](CC(C)C)C(=O)[C@@]1(C)CO1 [Carfilzomib] | 5.02
C=CC(=O)N1CCC(Oc2cc3c(Nc4ccc(Cl)c(Cl)c4F)ncnc3cc2OC)CC1 [Poziotinib] + CC(C)C[C@H](NC(=O)[C@H](CCc1ccccc1)NC(=O)CN1CCOCC1)C(=O)N[C@@H](Cc1ccccc1)C(=O)N[C@@H](CC(C)C)C(=O)[C@@]1(C)CO1 [Carfilzomib] | 8.92
CC[C@@H]1/C=C(\C)C[C@H](C)C[C@H](OC)[C@H]2O[C@@](O)(C(=O)C(=O)N3CCCC[C@H]3C(=O)O[C@H](/C(C)=C/[C@@H]3CC[C@H](Cl)[C@H](OC)C3)[C@H](C)[C@@H](O)CC1=O)[C@H](C)C[C@@H]2OC [Pimecrolimus] + CC(C)C[C@H](NC(=O)[C@H](CCc1ccccc1)NC(=O)CN1CCOCC1)C(=O)N[C@@H](Cc1ccccc1)C(=O)N[C@@H](CC(C)C)C(=O)[C@@]1(C)CO1 [Carfilzomib] | 11.7
COC(=O)C1=C(C)NC(C)=C(C(=O)OC2CCCN(Cc3ccccc3)C2)C1c1cccc([N+](=O)[O-])c1.Cl (stereo not given) [Benidipine HCl] + CC(C)C[C@H](NC(=O)[C@H](CCc1ccccc1)NC(=O)CN1CCOCC1)C(=O)N[C@@H](Cc1ccccc1)C(=O)N[C@@H](CC(C)C)C(=O)[C@@]1(C)CO1 [Carfilzomib] | 13.6
COc1cc(Nc2ncc(F)c(Nc3ccc4c(n3)N(COP(=O)(O)O)C(=O)C(C)(C)O4)n2)cc(OC)c1OC [Fostamatinib (R788)] + CC(C)C[C@H](NC(=O)[C@H](CCc1ccccc1)NC(=O)CN1CCOCC1)C(=O)N[C@@H](Cc1ccccc1)C(=O)N[C@@H](CC(C)C)C(=O)[C@@]1(C)CO1 [Carfilzomib] | 16.9
CCOC(=O)c1c(CSc2ccccc2)n(C)c2cc(Br)c(O)c(CN(C)C)c12.Cl [Arbidol HCl] + CC(C)C[C@H](NC(=O)[C@H](CCc1ccccc1)NC(=O)CN1CCOCC1)C(=O)N[C@@H](Cc1ccccc1)C(=O)N[C@@H](CC(C)C)C(=O)[C@@]1(C)CO1 [Carfilzomib] | 22
N.N.O=C([O-])C1(C(=O)[O-])CCC1.[Pt+2] [Carboplatin] + CC(C)C[C@H](NC(=O)[C@H](CCc1ccccc1)NC(=O)CN1CCOCC1)C(=O)N[C@@H](Cc1ccccc1)C(=O)N[C@@H](CC(C)C)C(=O)[C@@]1(C)CO1 [Carfilzomib] | 22.9
CC1=CC(=O)c2ccccc2C1=O [Menadione] + CC(C)C[C@H](NC(=O)[C@H](CCc1ccccc1)NC(=O)CN1CCOCC1)C(=O)N[C@@H](Cc1ccccc1)C(=O)N[C@@H](CC(C)C)C(=O)[C@@]1(C)CO1 [Carfilzomib] | 21.4
